Assay results reported in PubChem BioAssay AID434961 (Broad Institute, 2010).
The campaign covered roughly 7,700 compounds. About 15 (0.2%) were called active. Another 6% or so got no clear call; they are omitted.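 How the source made its calls: active means more than half of replicate wells with inhibition above about 18% (limit read from the data, passing the limit was not always enough); inconclusive means exactly half of replicate wells above that limit; inactive means fewer than half of replicates above it.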 The sample as a whole holds a higher share of actives than the screen did.

target: Regulator of chromosome condensation (Homo sapiens) + GTP-binding nuclear protein Ran (Homo sapiens) + Importin subunit beta-1 (Homo sapiens) (UniProt P18754+P62826+Q14974); test: RanGTP/importin-beta interaction disruptors – biochemical, CFP-Ran/YFP-importin-beta FRET, RCC1, cell-free, primary screen (AID 434961); details: active compounds read high, concentration not given here;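 further: 0% = DMSO wells and 100% inhibition = RanGDP control wells on each plate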

inhibition, active:
C[C@H](CO)N1C[C@H](C)[C@@H](CN(C)S(=O)(=O)c2cccs2)Oc2ccc(NC(=O)Cc3ccccc3)cc2CC1=O 19.8%
C[C@@H]1CCCCO[C@@H](CN(C)C(=O)CCC(F)(F)F)[C@@H](C)CN([C@@H](C)CO)C(=O)c2cc(NC(=O)CCC(F)(F)F)ccc2O1 17.9%

inhibition, inactive:
C[C@@H]1CN([C@H](C)CO)C(=O)Cc2cc(NC(=O)Nc3ccccc3)ccc2O[C@@H]1CN(C)C(=O)Nc1ccc(C(F)(F)F)cc1 -1.14%
C[C@H]1CN([C@@H](C)CO)C(=O)CCCn2nncc2CO[C@H]1CN(C)C(=O)Nc1ccccc1F 0.229%
C[C@H](CO)N1C[C@H](C)[C@H](CN(C)S(=O)(=O)c2cccs2)Oc2c(NC(=O)Nc3ccc(C(F)(F)F)cc3)cccc2C1=O 3.84%
C[C@H]1CN([C@@H](C)CO)C(=O)c2cc(NC(=O)C3CC3)ccc2O[C@@H]1CN(C)Cc1ccc(Cl)c(Cl)c1 -5.2%
Cc1noc(C)c1NC(=O)Nc1ccc2c(c1)CC(=O)N([C@H](C)CO)C[C@@H](C)[C@@H](CN(C)C(=O)NC(C)C)O2 0.926%
C[C@@H]1CN([C@H](C)CO)C(=O)c2cc(NS(=O)(=O)c3cn(C)cn3)ccc2O[C@H]1CN(C)C(=O)Nc1ccc(F)cc1 9.51%
Cc1cc(C(=O)Nc2cccc3c2O[C@@H](CN(C)CC2CC2)[C@@H](C)CN([C@@H](C)CO)C3=O)n(C)n1 -1.14%
C[C@@H]1CN([C@H](C)CO)C(=O)c2cc(NC(=O)Nc3ccccc3)ccc2O[C@@H](C)CCCCO[C@H]1CN(C)S(=O)(=O)c1ccc(F)cc1 4.18%
C[C@@H]1CN([C@@H](C)CO)C(=O)Cc2cc(NS(=O)(=O)c3cn(C)cn3)ccc2O[C@H]1CN(C)S(=O)(=O)c1ccc(Cl)cc1 -7.4%
CNC[C@H]1Oc2ccc(NS(=O)(=O)c3cccs3)cc2CC(=O)N([C@H](C)CO)C[C@H]1C -0.195%
C[C@@H]1CN([C@H](C)CO)C(=O)CCCn2cc(nn2)CO[C@@H]1CN(C)C(=O)Nc1ccc(N2CCCCC2)cc1 10.6%
C[C@@H]1CCCCO[C@H](CN(C)C(=O)Nc2ccccc2)[C@@H](C)CN([C@H](C)CO)C(=O)c2cc(NC(=O)Cc3ccccc3)ccc2O1 0.496%
C[C@H]1CN([C@@H](C)CO)C(=O)c2cccc(NS(=O)(=O)c3cn(C)cn3)c2O[C@@H]1CN(C)CC1CC1 -0.875%
C[C@@H]1CN([C@@H](C)CO)C(=O)c2cc(NC(=O)Nc3ccc4c(c3)OCO4)ccc2O[C@@H]1CN(C)Cc1ccc(C(=O)O)cc1 -3.71%
C[C@@H]1CN([C@H](C)CO)C(=O)Cc2cc(N(C)C)ccc2O[C@H]1CN(C)Cc1ccc(C(F)(F)F)cc1 -0.721%
COc1ccc(CN(C)C[C@H]2Oc3ccc(NC(=O)Nc4ccc(C(F)(F)F)cc4)cc3C(=O)N([C@@H](C)CO)C[C@@H]2C)cc1 -6.63%
CC(C)NC(=O)N(C)C[C@@H]1Oc2c(NS(=O)(=O)c3ccccc3)cccc2C(=O)N([C@H](C)CO)C[C@H]1C 4.93%
C[C@@H]1CN([C@@H](C)CO)C(=O)Cc2cc(NC(=O)c3ccncc3)ccc2O[C@H]1CN(C)C(=O)Nc1ccccc1 3.73%
C[C@H](CO)N1C[C@H](C)[C@H](CN(C)Cc2ccc3c(c2)OCO3)Oc2ccc(NC(=O)CCC(F)(F)F)cc2CC1=O 0.912%
Cc1noc(C)c1NC(=O)N(C)C[C@@H]1Oc2c(NS(C)(=O)=O)cccc2C(=O)N([C@H](C)CO)C[C@H]1C -0.0899%
COc1ccc(CN(C)C[C@@H]2Oc3c(NS(=O)(=O)c4cn(C)cn4)cccc3C(=O)N([C@H](C)CO)C[C@@H]2C)cc1 -1.87%
Cc1noc(C)c1NC(=O)N(C)C[C@@H]1Oc2ccc(NC(=O)C3CC3)cc2CC(=O)N([C@@H](C)CO)C[C@H]1C 3.34%
C[C@@H]1CN([C@@H](C)CO)C(=O)c2cc(NC(=O)c3ccncc3)ccc2O[C@H]1CN(C)C(=O)Nc1ccccc1 4.49%
C[C@@H]1CN([C@@H](C)CO)C(=O)c2cc(NS(=O)(=O)c3cccs3)ccc2O[C@@H](C)CCCCO[C@@H]1CN(C)C -3.73%
C[C@@H]1CN([C@@H](C)CO)C(=O)Cc2cc(NC(=O)Nc3ccc4c(c3)OCO4)ccc2O[C@@H]1CN(C)CC1CC1 2.45%
COc1ccc(S(=O)(=O)Nc2ccc3c(c2)C(=O)N([C@@H](C)CO)C[C@@H](C)[C@@H](CN(C)S(=O)(=O)c2cccs2)O3)cc1 -0.91%
C[C@H]1CN([C@@H](C)CO)C(=O)Cc2cc(NC(=O)C3CC3)ccc2O[C@@H]1CN(C)C(=O)Nc1ccccc1 -14.8%
C[C@@H]1CN([C@@H](C)CO)C(=O)Cc2cc(NC(=O)Nc3ccc4c(c3)OCO4)ccc2O[C@H]1CN(C)C(=O)NC1CCCCC1 -2.22%
C[C@@H]1CCCCO[C@H](CN(C)C(=O)CCCN(C)C)[C@@H](C)CN([C@H](C)CO)C(=O)c2cc(NS(=O)(=O)c3cccs3)ccc2O1 -2.86%
C[C@H]1CN([C@@H](C)CO)C(=O)c2cccc(NS(=O)(=O)c3cccs3)c2O[C@H]1CN(C)Cc1ccc(C(=O)O)cc1 -1.12%
C[C@@H]1CN([C@H](C)CO)C(=O)Cc2cc(NC(=O)Nc3ccccc3)ccc2O[C@H]1CN(C)CC1CC1 -1.7%
CC(C)NC(=O)N(C)C[C@H]1Oc2ccc(N(C)C)cc2CC(=O)N([C@H](C)CO)C[C@@H]1C 0.831%
C[C@H](CO)N1C[C@H](C)[C@@H](CN(C)C(=O)Nc2cccc3ccccc23)Oc2ccc(NC(=O)NC3CCCCC3)cc2CC1=O -2.7%
C[C@@H]1CCCCO[C@H](CN(C)Cc2ccncc2)[C@H](C)CN([C@H](C)CO)C(=O)c2cc(NC(=O)c3ccncc3)ccc2O1 -0.929%
C[C@@H]1CN([C@@H](C)CO)C(=O)c2cc(NC(=O)CCCN(C)C)ccc2O[C@@H](C)CCCCO[C@H]1CN(C)Cc1ccc2c(c1)OCO2 7.22%
Cc1ccc(S(=O)(=O)Nc2ccc3c(c2)CC(=O)N([C@H](C)CO)C[C@@H](C)[C@@H](CN(C)C(=O)Nc2c(C)noc2C)O3)cc1 1.18%
C[C@H]1CN([C@@H](C)CO)C(=O)c2cccc(NC(=O)c3cnccn3)c2O[C@@H]1CN(C)C(=O)Nc1ccccc1 -1.79%
C[C@H]1CCCCO[C@H](CN(C)C(=O)C2CCCCC2)[C@@H](C)CN([C@@H](C)CO)C(=O)c2cc(NS(=O)(=O)c3cccs3)ccc2O1 2.26%
C[C@@H]1CN([C@H](C)CO)C(=O)c2cc(NC(=O)c3ccncc3)ccc2O[C@@H](C)CCCCO[C@H]1CN(C)Cc1ccc(C(=O)O)cc1 -0.563%
COc1ccc(NC(=O)Nc2ccc3c(c2)C(=O)N([C@H](C)CO)C[C@H](C)[C@@H](CN(C)C)O3)cc1 -2.6%
COc1ccc(CN(C)C[C@@H]2Oc3c(NS(=O)(=O)c4ccc(OC)cc4)cccc3C(=O)N([C@@H](C)CO)C[C@H]2C)cc1 0.462%
C[C@@H]1CCCCO[C@@H](CN(C)C(=O)Nc2cccc3ccccc23)[C@@H](C)CN([C@@H](C)CO)C(=O)c2cc(N(C)C)ccc2O1 2.86%
Cc1noc(C)c1NC(=O)N(C)C[C@H]1Oc2c(NS(=O)(=O)c3ccccc3)cccc2C(=O)N([C@H](C)CO)C[C@@H]1C 4.19%
C[C@H]1CN([C@@H](C)CO)C(=O)CCCn2cc(nn2)CO[C@H]1CN(C)S(=O)(=O)c1ccc(Oc2ccccc2)nc1 0.77%
C[C@@H]1CCCCO[C@@H](CN(C)Cc2ccccc2)[C@H](C)CN([C@@H](C)CO)C(=O)c2cc(NS(=O)(=O)c3ccccc3)ccc2O1 1.85%
C[C@@H]1CN([C@@H](C)CO)C(=O)c2cc(NS(=O)(=O)c3cccs3)ccc2O[C@@H]1CN(C)C(=O)Nc1ccc(F)cc1 -0.701%
C[C@@H]1CN([C@H](C)CO)C(=O)c2cc(NC(=O)c3ccncc3)ccc2O[C@@H](C)CCCCO[C@H]1CN(C)S(=O)(=O)c1ccc(F)cc1 0.556%
COc1ccc(NC(=O)Nc2ccc3c(c2)C(=O)N([C@@H](C)CO)C[C@H](C)[C@H](CN(C)C)O3)cc1 4.32%
C[C@@H]1CCCCO[C@@H](CN(C)C(=O)C2CCCCC2)[C@@H](C)CN([C@@H](C)CO)C(=O)c2cc(NC(=O)Nc3ccccc3)ccc2O1 -1.24%
COc1ccc(NC(=O)Nc2ccc3c(c2)C(=O)N([C@H](C)CO)C[C@@H](C)[C@@H](CN(C)S(=O)(=O)c2cn(C)cn2)O3)cc1 0.222%
C[C@H]1CN([C@@H](C)CO)C(=O)c2cccc(NC(=O)C3CCOCC3)c2O[C@H]1CN(C)Cc1ccc(Oc2ccccc2)cc1 5.74%
C[C@@H]1CN([C@@H](C)CO)C(=O)c2cc(NC(=O)Nc3ccc4c(c3)OCO4)ccc2O[C@@H]1CN(C)C -2.36%
C[C@H]1CCCCO[C@@H](CN(C)S(=O)(=O)c2ccccc2)[C@@H](C)CN([C@@H](C)CO)C(=O)c2cc(N(C)C)ccc2O1 1.05%
